# Assay results from the supplement of paper PMC12282887.
# ± gives the standard deviation of the averaged measurements.
# What was measured:
# Assay in all cases: promoter activity interaction Z-score (Lux/OD deviation from empty-vector control); higher = stronger promoter induction by the compound
# [1] = system: E. coli BW25113 acrABp lux reporter
# In short: (§1)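 E. coli BW25113 (wild type or marA, soxS or rob deletion) carrying low-copy luxCDABE promoter reporters grew in 40 µl LB Lennox in 384-well plates at 37°C. Each compound was tested at four 1:2 dilutions in biological duplicates. OD600 and luminescence were read every 30 min for 12 h. Areas were taken over 0–8 h (wild type) or 1–9 h (mutants), and wells below 10% of median growth area were removed. The score is the Z-transformed residual of growth-normalised luminescence fitted against the empty-vector control.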
# [2] = system: E. coli BW25113 marRABp lux reporter
# In short: as §1
# [3] = system: E. coli BW25113 micFp lux reporter
# In short: as §1
# [4] = system: E. coli BW25113 ompFp lux reporter
# In short: as §1
# [5] = system: E. coli BW25113 robp lux reporter
# In short: as §1
# [6] = system: E. coli BW25113 soxSp lux reporter
# In short: as §1
# [7] = system: E. coli BW25113 tolCp lux reporter
# In short: as §1
# [8] = 24.3 µg/ml, genetic background: wild type
# [9] = 24.3 µg/ml, genetic background: ΔmarA
# [10] = 24.3 µg/ml, genetic background: Δrob
# [11] = 24.3 µg/ml, genetic background: ΔsoxS
# [12] = 48.5 µg/ml, genetic background: wild type
# [13] = 48.5 µg/ml, genetic background: ΔmarA
# [14] = 48.5 µg/ml, genetic background: Δrob
# [15] = 48.5 µg/ml, genetic background: ΔsoxS
# [16] = 97.1 µg/ml, genetic background: wild type
# [17] = 97.1 µg/ml, genetic background: ΔmarA
# [18] = 97.1 µg/ml, genetic background: Δrob
# [19] = 97.1 µg/ml, genetic background: ΔsoxS
# [20] = 194.2 µg/ml, genetic background: wild type
# [21] = 194.2 µg/ml, genetic background: ΔmarA
# [22] = 194.2 µg/ml, genetic background: Δrob
# [23] = 194.2 µg/ml, genetic background: ΔsoxS
smiles,measurement,setting,value
Cn1c(=O)c2c(ncn2C)n(C)c1=O [Caffeine],promoter activity interaction Z-score,[1]; [8],-0.0906 ± 0.17
same,promoter activity interaction Z-score,[1]; [9],1.25 ± 2.5
same,promoter activity interaction Z-score,[1]; [10],0.229 ± 0.12
same,promoter activity interaction Z-score,[1]; [11],0.234 ± 0.23
same,promoter activity interaction Z-score,[1]; [12],0.0551 ± 0.06
same,promoter activity interaction Z-score,[1]; [13],0.244 ± 1.1
same,promoter activity interaction Z-score,[1]; [14],0.254 ± 0.35
same,promoter activity interaction Z-score,[1]; [15],0.3 ± 0.18
same,promoter activity interaction Z-score,[1]; [16],0.0174 ± 0.31
same,promoter activity interaction Z-score,[1]; [17],0.17 ± 0.29
same,promoter activity interaction Z-score,[1]; [18],0.132 ± 0.014
same,promoter activity interaction Z-score,[1]; [19],0.864 ± 1
same,promoter activity interaction Z-score,[1]; [20],0.303 ± 0.24
same,promoter activity interaction Z-score,[1]; [21],-0.0252 ± 0.29
same,promoter activity interaction Z-score,[1]; [22],0.0753 ± 0.22
same,promoter activity interaction Z-score,[1]; [23],0.762 ± 0.37
same,promoter activity interaction Z-score,[2]; [8],0.925 ± 0.19
same,promoter activity interaction Z-score,[2]; [9],1.52 ± 0.3
same,promoter activity interaction Z-score,[2]; [10],0.0874 ± 0.094
same,promoter activity interaction Z-score,[2]; [11],0.874 ± 0.41
same,promoter activity interaction Z-score,[2]; [12],1.58 ± 0.15
same,promoter activity interaction Z-score,[2]; [13],1.47 ± 0.32
same,promoter activity interaction Z-score,[2]; [14],-0.0293 ± 0.12
same,promoter activity interaction Z-score,[2]; [15],1.28 ± 0.27
same,promoter activity interaction Z-score,[2]; [16],1.63 ± 0.018
same,promoter activity interaction Z-score,[2]; [17],2.83 ± 0.69
same,promoter activity interaction Z-score,[2]; [18],0.0326 ± 0.04
same,promoter activity interaction Z-score,[2]; [19],1.55 ± 0.65
same,promoter activity interaction Z-score,[2]; [20],3.65 ± 0.97
same,promoter activity interaction Z-score,[2]; [21],4.03 ± 0.93
same,promoter activity interaction Z-score,[2]; [22],0.103 ± 0.13
same,promoter activity interaction Z-score,[2]; [23],2.91 ± 1.6
same,promoter activity interaction Z-score,[3]; [8],1.28 ± 0.39
same,promoter activity interaction Z-score,[3]; [9],1.01 ± 0.13
same,promoter activity interaction Z-score,[3]; [10],0.0768 ± 0.058
same,promoter activity interaction Z-score,[3]; [11],1.65 ± 0.72
same,promoter activity interaction Z-score,[3]; [12],2.71 ± 0.15
same,promoter activity interaction Z-score,[3]; [13],1.72 ± 0.17
same,promoter activity interaction Z-score,[3]; [14],-0.0682 ± 0.092
same,promoter activity interaction Z-score,[3]; [15],2.27 ± 0.1
same,promoter activity interaction Z-score,[3]; [16],3.93 ± 0.29
same,promoter activity interaction Z-score,[3]; [17],3.13 ± 0.049
same,promoter activity interaction Z-score,[3]; [18],-0.0129 ± 0.082
same,promoter activity interaction Z-score,[3]; [19],4.2 ± 0.47
same,promoter activity interaction Z-score,[3]; [20],9.84 ± 0.76
same,promoter activity interaction Z-score,[3]; [21],6.96 ± 1.9
same,promoter activity interaction Z-score,[3]; [22],0.216 ± 0.022
same,promoter activity interaction Z-score,[3]; [23],9.87 ± 0.2
same,promoter activity interaction Z-score,[4]; [8],0.171 ± 0.69
same,promoter activity interaction Z-score,[4]; [9],0.0413 ± 0.047
same,promoter activity interaction Z-score,[4]; [10],0.636 ± 0.1
same,promoter activity interaction Z-score,[4]; [11],0.0579 ± 0.15
same,promoter activity interaction Z-score,[4]; [12],0.648 ± 0.61
same,promoter activity interaction Z-score,[4]; [13],0.121 ± 0.51
same,promoter activity interaction Z-score,[4]; [14],-0.106 ± 0.46
same,promoter activity interaction Z-score,[4]; [15],-0.0276 ± 0.3
same,promoter activity interaction Z-score,[4]; [16],-0.351 ± 0.49
same,promoter activity interaction Z-score,[4]; [17],0.00292 ± 0.16
same,promoter activity interaction Z-score,[4]; [18],-0.133 ± 0.69
same,promoter activity interaction Z-score,[4]; [19],0.291 ± 0.42
same,promoter activity interaction Z-score,[4]; [20],0.651 ± 0.51
same,promoter activity interaction Z-score,[4]; [21],0.268 ± 0.19
same,promoter activity interaction Z-score,[4]; [22],0.227 ± 0.64
same,promoter activity interaction Z-score,[4]; [23],0.245 ± 0.21
same,promoter activity interaction Z-score,[5]; [8],0.0869 ± 0.41
same,promoter activity interaction Z-score,[5]; [9],1.13 ± 1.2
same,promoter activity interaction Z-score,[5]; [10],0.442 ± 0.56
same,promoter activity interaction Z-score,[5]; [11],1.35 ± 0.27
same,promoter activity interaction Z-score,[5]; [12],1.03 ± 0.53
same,promoter activity interaction Z-score,[5]; [13],-0.488 ± 0.27
same,promoter activity interaction Z-score,[5]; [14],0.545 ± 0.89
same,promoter activity interaction Z-score,[5]; [15],1.19 ± 0.12
same,promoter activity interaction Z-score,[5]; [16],-0.142 ± 0.26
same,promoter activity interaction Z-score,[5]; [17],-0.194 ± 0.34
same,promoter activity interaction Z-score,[5]; [18],-0.0955 ± 0.42
same,promoter activity interaction Z-score,[5]; [19],-0.0533 ± 0.92
same,promoter activity interaction Z-score,[5]; [20],-0.121 ± 0.73
same,promoter activity interaction Z-score,[5]; [21],-0.257 ± 0.088
same,promoter activity interaction Z-score,[5]; [22],0.111 ± 1.4
same,promoter activity interaction Z-score,[5]; [23],-1.19 ± 0.4
same,promoter activity interaction Z-score,[6]; [8],-0.0276 ± 0.14
same,promoter activity interaction Z-score,[6]; [9],0.29 ± 0.3
same,promoter activity interaction Z-score,[6]; [10],0.512 ± 0.15
same,promoter activity interaction Z-score,[6]; [11],-0.000875 ± 0.083
same,promoter activity interaction Z-score,[6]; [12],0.149 ± 0.051
same,promoter activity interaction Z-score,[6]; [13],0.331 ± 0.32
same,promoter activity interaction Z-score,[6]; [14],0.0369 ± 0.011
same,promoter activity interaction Z-score,[6]; [15],0.0413 ± 0.11
same,promoter activity interaction Z-score,[6]; [16],0.0939 ± 0.035
same,promoter activity interaction Z-score,[6]; [17],0.405 ± 0.044
same,promoter activity interaction Z-score,[6]; [18],0.395 ± 0.12
same,promoter activity interaction Z-score,[6]; [19],0.167 ± 0.44
same,promoter activity interaction Z-score,[6]; [20],0.212 ± 0.044
same,promoter activity interaction Z-score,[6]; [21],0.529 ± 0.026
same,promoter activity interaction Z-score,[6]; [22],0.257 ± 0.16
same,promoter activity interaction Z-score,[6]; [23],0.6 ± 0.85
same,promoter activity interaction Z-score,[7]; [8],-0.298 ± 0.42
same,promoter activity interaction Z-score,[7]; [9],0.922 ± 0.83
same,promoter activity interaction Z-score,[7]; [10],-0.0951 ± 0.85
same,promoter activity interaction Z-score,[7]; [11],0.425 ± 0.39
same,promoter activity interaction Z-score,[7]; [12],0.642 ± 1.2
same,promoter activity interaction Z-score,[7]; [13],0.724 ± 0.083
same,promoter activity interaction Z-score,[7]; [14],-0.684 ± 0.056
same,promoter activity interaction Z-score,[7]; [15],0.896 ± 0.56
same,promoter activity interaction Z-score,[7]; [16],0.921 ± 0.51
same,promoter activity interaction Z-score,[7]; [17],0.55 ± 0.57
same,promoter activity interaction Z-score,[7]; [18],-0.368 ± 0.11
same,promoter activity interaction Z-score,[7]; [19],1.64 ± 0.38
same,promoter activity interaction Z-score,[7]; [20],1.37 ± 0.41
same,promoter activity interaction Z-score,[7]; [21],1.61 ± 1.5
same,promoter activity interaction Z-score,[7]; [22],0.892 ± 0.67
same,promoter activity interaction Z-score,[7]; [23],0.579 ± 1
